Measurements published in PubChem BioAssay (Tox21).
Where “and” joins values, the source holds several entries; their conditions need not be identical. Identical values can stand only once. More than one record can exist for a structure, and the calls need not agree. Calls of active or inactive are those of the source. Unless noted, calls come from the whole dose curve; as a rule, active = well fitted curve in the direction sought with a large enough effect in the repeat runs; inconclusive = weak or mixed curves; inactive = no such curve, though single readings can be large; an effect the other way counts as inactive or inconclusive.

Experiments:
[1] = qHTS assay to identify small molecule antagonists of the glucocorticoid receptor (GR) signaling pathway - cell viability counter screen (AID 720693); note: nearly all actives have a fitted effect of over 55% in size; note: potency is the fitted concentration of half-maximal effect
[2] = qHTS assay for identifying genotoxic compounds that show differential cytotoxicity against isogenic chicken DT40 cell lines with known DNA damage response pathways - wild type cell line (AID 743012); note: nearly all actives have a fitted effect of over 60% in size; note: potency is the fitted concentration of half-maximal effect
Outline: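 Luminescent ATP viability signal (CellTiter-Glo, 30 min RT) recorded after wild type DT40 cells were incubated with compounds for 40 h at 37 C/5% CO2.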

[3] = qHTS assay for identifying genotoxic compounds that show differential cytotoxicity against isogenic chicken DT40 cell lines with known DNA damage response pathways - Rev3 mutant cell line (AID 743014); note: nearly all actives have a fitted effect of over 55% in size; note: potency is the fitted concentration of half-maximal effect
[4] = qHTS assay for identifying genotoxic compounds that show differential cytotoxicity against isogenic chicken DT40 cell lines with known DNA damage response pathways - Rad54/Ku70 mutant cell line (AID 743015); note: nearly all actives have a fitted effect of over 60% in size; note: potency is the fitted concentration of half-maximal effect
[5] = qHTS assay to identify small molecule antagonists of the androgen receptor (AR) signaling pathway - cell viability counter screen (AID 743033; note: nearly all actives have a fitted effect of over 45% in size; note: potency is the fitted concentration of half-maximal effect)
[6] = qHTS assay to identify small molecule antagonists of the androgen receptor (AR) signaling pathway using the MDA cell line - cell viability counter screen (AID 743041; note: nearly all actives have a fitted effect of over 45% in size; note: potency is the fitted concentration of half-maximal effect)
Outline: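 Using the breast carcinoma line MDA-kb2 AR-luc, test chemicals were co-incubated with R1881 for 16 h; CellTiter-Fluor reagent, added at 15.5 h, provided a fluorescence measure of live cells.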

[7] = qHTS assay to identify small molecule antagonists of the thyroid receptor (TR) signaling pathway - cell viability counter screen (AID 743064); note: nearly all actives have a fitted effect of over 50% in size; note: potency is the fitted concentration of half-maximal effect
Outline: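 Rat GH3 pituitary tumor cells stably expressing two TR response elements driving luciferase were plated, rested 4 h, then dosed with library compounds and T3 (1 nM final). After 23.5 h at 37 °C, CellTiter-Fluor was added for 30 min and fluorescence recorded.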

[8] = qHTS assay to identify small molecule antagonists of the thyroid receptor (TR) signaling pathway (AID 743065); note: nearly all actives have a fitted effect of over 55% in size; note: potency is the fitted concentration of half-maximal effect
Outline: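 Antagonism measured as loss of luciferase signal in GH3 cells stably carrying a TRE-luciferase reporter, co-treated with compound and T3 (1 nM final) for 23.5 h at 37 C. Viability was read in the same well by CellTiter-Fluor.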

[9] = test system: thyroid hormone receptor (rat, GH3 cells); assay: qHTS assay to identify small molecule agonists of the thyroid receptor (TR) signaling pathway (AID 743066; calls by dose curve)
[10] = qHTS assay to identify small molecule antagonists of the estrogen receptor alpha (ER-alpha) signaling pathway - cell viability counter screen (AID 743074; calls by dose curve; note: nearly all actives have a fitted effect of over 45% in size; note: potency is the fitted concentration of half-maximal effect)
[11] = qHTS assay to identify small molecule antagonists of the estrogen receptor alpha (ER-alpha) signaling pathway using the BG1 cell line - cell viability counter screen (AID 743081);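 note: compound given together with 17beta-estradiol as the ER stimulus; nearly all actives have a fitted effect of over 45% in size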; note: potency is the fitted concentration of half-maximal effect
Aromatase (Homo sapiens) = Aromatase (Homo sapiens) (UniProt P11511); assay: qHTS assay to identify aromatase inhibitors (AID 743083); note: nearly all actives have a fitted effect of over 55% in size; note: potency is the fitted concentration of half-maximal effect
Chain of Aromatase (Homo sapiens) (P11511 whole entry, looked up): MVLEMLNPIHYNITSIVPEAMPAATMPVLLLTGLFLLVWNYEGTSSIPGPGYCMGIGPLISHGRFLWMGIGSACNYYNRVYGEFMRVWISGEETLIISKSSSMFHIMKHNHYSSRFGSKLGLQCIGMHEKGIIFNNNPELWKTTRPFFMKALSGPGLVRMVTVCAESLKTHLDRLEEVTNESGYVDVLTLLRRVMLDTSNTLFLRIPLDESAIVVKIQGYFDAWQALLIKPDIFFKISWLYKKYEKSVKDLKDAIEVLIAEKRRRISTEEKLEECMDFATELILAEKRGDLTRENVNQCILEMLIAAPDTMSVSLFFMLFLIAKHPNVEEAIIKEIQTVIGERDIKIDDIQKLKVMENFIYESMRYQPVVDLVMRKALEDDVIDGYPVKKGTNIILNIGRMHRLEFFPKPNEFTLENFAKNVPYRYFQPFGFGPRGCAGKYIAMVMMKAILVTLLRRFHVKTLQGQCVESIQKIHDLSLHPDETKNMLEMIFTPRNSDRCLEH

[12] = target: Estrogen receptor (Homo sapiens) (UniProt P03372); assay: qHTS assay to identify small molecule antagonists of the estrogen receptor alpha (ER-alpha) signaling pathway (AID 743069; active = well fitted curve in the direction sought with a large enough effect in the signal ratio in the repeat runs, not every such curve was filed as active; inconclusive = weak or mixed curves, or effect the other way; inactive = no such curve, though single readings can be large or run the other way; the % refers to the signal ratio; note: potency is the fitted concentration of half-maximal effect)
Chain of Estrogen receptor (Homo sapiens) (P03372 whole entry, looked up): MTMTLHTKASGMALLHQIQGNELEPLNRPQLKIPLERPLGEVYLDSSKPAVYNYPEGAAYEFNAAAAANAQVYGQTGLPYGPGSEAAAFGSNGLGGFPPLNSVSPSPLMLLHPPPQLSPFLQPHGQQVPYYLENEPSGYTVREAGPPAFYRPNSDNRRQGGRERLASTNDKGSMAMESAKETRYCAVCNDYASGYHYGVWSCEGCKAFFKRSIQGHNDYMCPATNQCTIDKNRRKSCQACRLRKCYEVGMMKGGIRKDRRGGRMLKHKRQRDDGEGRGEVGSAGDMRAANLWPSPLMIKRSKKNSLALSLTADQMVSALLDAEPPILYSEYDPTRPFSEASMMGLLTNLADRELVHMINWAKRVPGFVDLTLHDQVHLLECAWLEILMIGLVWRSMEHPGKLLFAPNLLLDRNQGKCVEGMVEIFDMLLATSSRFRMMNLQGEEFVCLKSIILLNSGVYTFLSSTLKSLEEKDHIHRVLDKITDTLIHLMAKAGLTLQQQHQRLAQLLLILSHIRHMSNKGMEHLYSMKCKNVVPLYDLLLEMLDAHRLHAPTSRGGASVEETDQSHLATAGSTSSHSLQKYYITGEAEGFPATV
Outline: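 Fluorescence intensity from a beta-lactamase FRET substrate served as the read-out. Cells: HEK293 with stably integrated ER-alpha-UAS-bla reporter. Agonist 17beta-estradiol was co-added with compounds; incubation 18 hr at 37C, substrate 2 hr at room temperature.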

[13] = target: Estrogen receptor (Homo sapiens) (UniProt P03372); assay: qHTS assay to identify small molecule agonists of the estrogen receptor alpha (ER-alpha) signaling pathway (AID 743075; calls by dose curve; note: potency is the fitted concentration of half-maximal effect)
[14] = target: Estrogen receptor (Homo sapiens) (UniProt P03372); assay: qHTS assay to identify small molecule agonists of the estrogen receptor alpha (ER-alpha) signaling pathway using the BG1 cell line (AID 743079); note: nearly all actives have a fitted effect of over 20% in size; note: potency is the fitted concentration of half-maximal effect
[15] = qHTS assay to identify small molecule antagonists of the estrogen receptor alpha (ER-alpha) signaling pathway using the BG1 cell line (AID 743080; calls by dose curve;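 note: BG1 cells stimulated with 17beta-estradiol alongside compound; series mostly up to about 70 µM; nearly all actives have a fitted effect of over 25% in size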)
Outline: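 BG1-Luc-4E2 cells (endogenous full-length ER-alpha, 4xERE luciferase) hormone-starved 5 days in charcoal-stripped FBS, plated 4,000/well for 24 h, then compound plus 17beta-estradiol for 21.5 h at 37 C; ONE-Glo luminescence read.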

[16] = target: Androgen receptor (Homo sapiens) (UniProt P10275); assay: qHTS assay to identify small molecule antagonists of the androgen receptor (AR) signaling pathway (AID 743035; active = well fitted inhibition curve with a large enough effect in the signal ratio in the repeat runs, not every such curve was filed as active; inconclusive = weak or mixed curves, or effect the other way; inactive = no such curve, though single readings can be large or run the other way; the % refers to the signal ratio)
Chain of Androgen receptor (Homo sapiens) (P10275 whole entry, looked up): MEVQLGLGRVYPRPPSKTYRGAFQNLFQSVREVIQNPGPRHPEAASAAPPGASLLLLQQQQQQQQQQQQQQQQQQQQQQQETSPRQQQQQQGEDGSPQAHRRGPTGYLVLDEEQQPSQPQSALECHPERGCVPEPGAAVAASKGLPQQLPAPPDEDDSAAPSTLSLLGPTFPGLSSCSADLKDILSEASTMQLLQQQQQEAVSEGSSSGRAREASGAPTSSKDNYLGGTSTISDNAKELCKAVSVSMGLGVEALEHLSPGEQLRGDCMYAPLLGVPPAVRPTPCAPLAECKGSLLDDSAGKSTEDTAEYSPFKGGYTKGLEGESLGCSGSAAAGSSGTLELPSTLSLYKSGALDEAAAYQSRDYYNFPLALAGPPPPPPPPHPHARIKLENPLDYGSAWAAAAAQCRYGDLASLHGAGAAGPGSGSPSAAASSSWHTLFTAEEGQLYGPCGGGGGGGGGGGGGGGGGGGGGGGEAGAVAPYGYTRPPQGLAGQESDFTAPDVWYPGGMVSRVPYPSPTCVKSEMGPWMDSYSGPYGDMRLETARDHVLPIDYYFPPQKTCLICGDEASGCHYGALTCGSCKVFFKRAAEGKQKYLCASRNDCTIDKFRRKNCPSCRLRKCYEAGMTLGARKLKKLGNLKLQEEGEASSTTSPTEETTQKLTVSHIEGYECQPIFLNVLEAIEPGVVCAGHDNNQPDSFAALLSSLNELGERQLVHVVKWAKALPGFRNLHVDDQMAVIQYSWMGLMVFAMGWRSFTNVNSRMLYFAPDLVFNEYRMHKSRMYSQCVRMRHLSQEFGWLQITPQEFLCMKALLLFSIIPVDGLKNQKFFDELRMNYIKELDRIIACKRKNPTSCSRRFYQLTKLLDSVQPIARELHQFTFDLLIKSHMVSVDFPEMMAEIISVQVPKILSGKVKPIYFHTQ
Outline: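 Quantitative HTS of the Tox21 10K library used HEK293 AR-UAS-bla cells stimulated with R1881 alongside compound for 16 h at 37C, followed by beta-lactamase FRET detection (LiveBLAzer B/G, 2 h, RT).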

[17] = target: Androgen receptor (Homo sapiens) (UniProt P10275); assay: qHTS assay to identify small molecule agonists of the androgen receptor (AR) signaling pathway (AID 743036; active = well fitted activation curve with a large enough effect in the signal ratio in the repeat runs, with a control signal flat, not every such curve was filed as active; inconclusive = weak or mixed curves, or effect the other way; inactive = no such curve, though single readings can be large or run the other way; the % refers to the signal ratio)
Outline: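 Quantitative HTS of the Tox21 10K library in HEK293 cells bearing a stably integrated UAS-controlled beta-lactamase reporter. Compound exposure lasted 16 h at 37C. Reporter activity was detected by FRET substrate fluorescence after 2 h at room temperature.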

[18] = target: Androgen receptor (Homo sapiens) (UniProt P10275); assay: qHTS assay to identify small molecule agonists of the androgen receptor (AR) signaling pathway using the MDA cell line (AID 743040; note: nearly all actives have a fitted effect of over 20% in size)
Outline: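 Stable MMTV-luciferase reporter in MDA-kb2 cells; note the promoter carries GR as well as AR response elements. 16 h compound treatment, 37C, 0% CO2; ONE-Glo luminescence endpoint.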

[19] = target: Androgen receptor (Homo sapiens) (UniProt P10275); assay: qHTS assay to identify small molecule antagonists of the androgen receptor (AR) signaling pathway using the MDA cell line (AID 743042; note: nearly all actives have a fitted effect of over 55% in size)
Outline: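 Antagonist mode: compounds plus R1881 agonist added to MDA-kb2 AR-luc cells, incubated 16 h at 37C. Luciferase reporter luminescence quantified, with multiplexed CellTiter-Fluor readout for cell viability.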

Measured: Potency

CCC(=O)/C=C/C1C(C)=CCCC1(C)C (centres undefined)
inactive and 61.1 µM (active): [4]
not listed: [12] | [13] | [14] | [15] | [16] | [17] | [18] | [19]
inactive: all other assays above

O=C1CC2(CCCC2)CC(=O)N1CCCCN1CCN(c2ncccn2)CC1
inactive and 21.9 µM (active): [5]
inactive: [1] | [6] | [7] | [9] | [10] | [11]
active: [2] 21.1 µM and 13.7 µM | [3] 7.7 µM | [4] 21.1 µM and 15.4 µM

CNC1(C)C2CCC(C2)C1(C)C (centres undefined)
not listed: [12] | [13] | [14] | [15] | [16] | [17] | [18] | [19]
inactive: all other assays above

CCCN[C@H]1CCc2nc(N)sc2C1
inactive: [1] | [2] | [3] | [4] | [5] | [6] | [7] | [9] | [10] | [11] | Aromatase (Homo sapiens)

Nc1cc(S(=O)(=O)O)cc2cc(S(=O)(=O)O)cc(O)c12
inactive and 61.1 µM (active): [4]
inactive: [1] | [2] | [5] | [6] | [7] | [10] | [11] | Aromatase (Homo sapiens)
inactive and 24.3 µM (active): [3]

CC(=O)C1=C(C)[C@@H]2C[C@@]3(C1)[C@H](C)CC[C@H]3C2(C)C
63.9 µM (active) and inactive: [7]
not listed: [8] | [16] | [17] | [18] | [19]
inactive: all other assays above

CCCCCCC(O)CCCCCCCCCCC(=O)O (centres undefined)
inactive: [1] | [2] | [3] | [5] | [6] | [7] | [8] | [9] | Aromatase (Homo sapiens)
inactive and 48.6 µM (active): [4]

NNCCc1ccccc1
inactive: [1] | [2] | [3] | [4] | [5] | [6] | [9] | [10] | [11] | Aromatase (Homo sapiens)
active: [8] 30.7 µM
inactive and 27.4 µM (active): [7]

COc1ccc(COC(C)=O)cc1
not listed: [12] | [13] | [14] | [15] | [16] | [17] | [18] | [19]
inactive: all other assays above

CC(C(O)c1ccc(O)cc1)N1CCC(Cc2ccccc2)CC1 (centres undefined)
inactive: [1] | [5] | [9] | [12] | [10] | [13] | [14] | Aromatase (Homo sapiens)
active: [2] 2.11 µM | [3] 0.335 µM | [4] 668 nM | [7] 21.1 µM | [8] 23.7 µM

[Cl][In]([Cl])[Cl]
not listed: [8] | [14] | [16] | [17] | [18] | [19]
inactive: all other assays above

CC(COc1ccccc1)N(CCCl)Cc1ccccc1 (centres undefined)
active: [2] 21.1 µM and 27.3 µM | [3] 13.3 µM and 34.7 µM and 5.45 µM | [4] 23.7 µM and 15.4 µM
inactive: [1] | [5] | [6] | [10] | [11] | Aromatase (Homo sapiens)

O=C1OC2(c3ccc(O)cc3Oc3cc(O)ccc32)c2ccccc21
inactive and 23.7 µM (active): [14]
not listed: [6] | [7] | [11] | [12] | [16] | [17] | [18] | [19]
inactive: all other assays above

CC1COc2c(N3CCN(C)CC3)c(F)cc3c(=O)c(C(=O)O)cn1c23 (centres undefined)
inactive: [1] | [2] | [3] | [4] | [5] | [6] | [8] | [9] | [10] | [11] | Aromatase (Homo sapiens)

CC[C@H]1CN2CCc3cc(OC)c(OC)cc3[C@@H]2C[C@@H]1C[C@H]1NCCc2cc(OC)c(OC)cc21
inactive: [9] | [10]
active: [1] 4.92 µM | [2] 18.8 nM and 24.4 nM | [3] 23.7 nM and 19.4 nM | [4] 23.7 nM and 21.8 nM | [6] 6.88 µM | [7] 84.1 nM and 97.2 nM | [8] 37.6 nM and 38.7 nM | [11] 9.72 µM | Aromatase (Homo sapiens) 237 nM and 244 nM

CCC(C)(Oc1ccc(C2(c3ccc(OC(C)(CC)C(=O)O)cc3)CCCCC2)cc1)C(=O)O (centres undefined)
not listed: [3]
inactive: all other assays above

COC(=O)c1cccc(C(=O)OC)c1
not listed: [3]
inactive: all other assays above

CCCCC(CC)COC(=O)CC(C(=O)OCC(CC)CCCC)S(=O)(=O)O (centres undefined)
inactive and 15 µM (active): [14]
inactive and 43.3 µM (active): [4]
47.1 µM (active) and inactive: [10]
active: [12] 21.3 µM [inhibitor] and 54.9 µM [inhibitor]
not listed: [7] | [8] | [16] | [17] | [18] | [19]
inactive: all other assays above

CCC[C@H](N[C@@H](C)C(=O)N1[C@H](C(=O)O)C[C@@H]2CCCC[C@@H]21)C(=O)OCC
not listed: [7] | [11] | [16] | [17] | [18] | [19]
inactive: all other assays above

CC(C)(C)c1ccccc1
inactive: [1] | [2] | [3] | [4] | [5] | [6] | [7] | [10] | [11]

CN(C)c1ccc(C(=C2C=CC(=[N+](C)C)C=C2)c2ccccc2)cc1
active: [1] 0.195 µM | [2] 1.06 µM and 13.7 nM | [3] 1.19 µM and 7.7 nM | [4] 1.5 µM and 10.9 nM | [5] 0.155 µM | [7] 7.5 µM and 68.6 nM | [8] 6.68 µM and 48.6 nM | [10] 1.1 µM | Aromatase (Homo sapiens) 243 nM
inactive: [9]
inactive and 9.69 µM (active): [11]

Cc1cc(C(C)(C)C)c(O)c(C(C)(C)C)c1
inactive and 30.6 µM (active): [3]
inactive and 27.3 µM (active): [4]
inactive: [1] | [2] | [5] | [6] | [7] | [8] | [9] | [10] | [11] | Aromatase (Homo sapiens)

O
inactive: [1] | [4] | [5] | [6] | [7] | [10] | [11] | Aromatase (Homo sapiens)
inactive and 9.81 µM (active): [3]
inactive and 13.9 µM (active): [2]

COC(=O)[C@H]1[C@H]2C[C@@H]3c4[nH]c5cc(OC)ccc5c4CCN3C[C@H]2C[C@@H](OC(=O)c2cc(OC)c(OC)c(OC)c2)[C@@H]1OC
inactive: [1] | [6] | [10] | [11]
active: [2] 13.3 µM and 17.7 µM | [3] 18.8 µM and 25 µM | [4] 18.8 µM and 24.3 µM and 22.3 µM | [7] 11.9 µM and 24.3 µM | [8] 11.9 µM and 21.6 µM and 39.7 µM | Aromatase (Homo sapiens) 16.8 µM and 27.3 µM and 56 µM
inactive and 21.8 µM (active): [5]

Cc1cc(Cc2cc(C)cc(C(C)(C)C)c2O)c(O)c(C(C)(C)C)c1
active: [1] 12.4 µM and 13.8 µM | [2] 15.4 µM and 17.2 µM | [3] 13.8 µM and 19.3 µM | [4] 9.74 µM and 15.4 µM | [5] 22 µM | [7] 15.4 µM and 12.2 µM | [8] 6.89 µM and 8.63 µM | [10] 22 µM and 24.5 µM | [11] 68.9 µM | Aromatase (Homo sapiens) 30.8 µM and 48.6 µM
inactive: [9]

CCCOC(=O)c1cc(O)c(O)c(O)c1
26.6 µM (active) and inactive: [14]
active: [2] 13.3 µM and 43.1 µM and 43.3 µM | [3] 15 µM and 27.2 µM and 30.6 µM | [4] 13.3 µM and 27.2 µM and 27.3 µM | [13] 9.52 µM [inconclusive] and 19.4 µM [inconclusive] and 61.6 µM [inconclusive]
not listed: [7] | [12] | [16] | [17] | [18] | [19]
inactive: all other assays above

CC(=O)CC(C)=O
not listed: [3] | [16] | [17] | [18] | [19]
inactive: all other assays above

Cc1occc(=O)c1OC(=O)C(C)C
inactive: [1] | [2] | [4] | [5] | [6] | [7] | [8] | [9] | [10] | [11] | Aromatase (Homo sapiens)
